From PubChem BioAssay
nsP2pro primary = inhibitors of chikungunya virus nsP2 protease; Potency, µM (series often up to 24.9 µM), inactives show at the top dose activity change, negative = inhibition, most hits filed as inhibitors; Q8JUX6; FRET peptide cleavage, nsP2pro, fluorescence 1 h; 31,000 tested, 1.1% active; calls by dose curve; note: nearly all actives have a fitted effect of over 60% in size
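Enzyme 150 nM, substrate 2.5 uM (both final); Tris-HCl 10 mM pH 8.0 + 0.01% Tween 20; cpd up to 25 uM, 7 pts; 15 min preinc., 1 h RT; fluorescence ex 525/em 598.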
Numbers without * were called inactive; i = inactive; [ ] = remark or other dose. The full list was thinned out, with hits kept by preference. % is set by controls: 0 for no effect and ±100 for the full control effect; potency is the fitted concentration of half-maximal effect.

SMILES	nsP2pro primary
C[C@H]1[C@@H]2[C@@H](O)C([C@H](C)C(=O)NC3CCCCC3)CC[C@@]2(C)CC[C@@H]1NC(=O)C1CC1 (stereo partly drawn)	-9%[39.2 µM]
O=C1NC[C@@H](CCC(=O)N2CCc3ccccc32)N2C[C@@H](NCc3ccc(CO)o3)C[C@@H]12	-27%
Cc1cc(/C=C/C#N)cc(C)c1Nc1nc(Nc2ccc3n[nH]nc3c2)c2[nH]cnc2n1	-4%
CN(C)Cc1nnc(C2CC(NC(=O)c3cc(-c4cccn4C)n[nH]3)C2)n1C (stereo not drawn)	0.5µM*
Cn1cc(-c2ccc3c(n2)CN(Cc2ccc(F)cc2)C(=O)CO3)cn1	-4%[39.2 µM]
O=C1c2ccccc2C(=O)N1c1cccnc1	i
CCCc1ccc(OCC(=O)Nc2scc(-c3cccs3)c2C(=O)OC)cc1	-32%
CN1CCC[C@@H]1Cc1c[nH]c2ccc(CCS(=O)(=O)c3ccccc3)cc12	-10%
COc1ccccc1-c1[nH]nc2ncc(C(=O)N3C[C@@H](C)O[C@@H](C)C3)nc12	-5%[39.2 µM]
CC(=O)Oc1ccccc1C(=O)O	-8%
COc1ccc(C(=O)N2CC(CO)C3(CCNCC3)C2)cc1 (stereo not drawn)	-4%
CC1(O)CC(c2nc(-c3ccc4ccc(-c5ccccc5)nc4c3)c3c(N)nccn23)C1 (stereo not drawn)	204%
O=C(O)C(O)[C@H](O)[C@H](O)[C@H](O)[C@H](O)CO (stereo partly drawn)	-10%
CCN(CC)C(=O)c1cc(S(=O)(=O)Cc2ccccc2)c(N2CCC(c3ccccc3)CC2)cc1N(CC)CCN(C)C	i
CS(=O)(=O)c1ccc(CC(=O)N[C@H](c2ccccn2)C2CC(O)C2)cc1 (stereo partly drawn)	i
CC1=C2C[C@@]3(C)C(CCC[C@@H]3C)C(O)C2(O)OC1=O (stereo partly drawn)	11µM*
CN1CCC(c2c[nH]c3ccc(NC(=O)c4ccc(F)cc4)cc23)CC1	16%
Cc1ccsc1CN1CCc2nc(Nc3ccccc3)ncc2C1	2%
C[C@@H]1O[C@@H](O[C@H]2[C@H](OC(=O)[C@]34CCC(C)(C)C[C@H]3C3=CCC5[C@@]6(C)CC[C@H](O[C@@H]7O[C@H](C(=O)O)[C@@H](O)[C@H](O)[C@H]7O[C@@H]7O[C@H](CO)[C@H](O)[C@H](O)[C@H]7O)[C@@](C)(C=O)C6CC[C@@]5(C)[C@]3(C)C[C@H]4O)O[C@H](C)[C@H](O[C@@H]3O[C@H](C)[C@H](O)[C@H](O)[C@H]3O)[C@@H]2O)[C@H](O)[C@H](O)[C@H]1O[C@@H]1OC[C@@H](O)[C@H](O[C@@H]2O[C@H](CO)[C@@H](O)[C@H](O)[C@H]2O)[C@H]1O (stereo partly drawn)	-14%[2.68 µM]
C1CCC[C@H]2CCCN3CC[C@H](CCCCCC[C@@H]4CCCN5CC[C@H](CC1)O[C@H]45)O[C@H]23	-7%[0.0407 µM]
CCOC(=O)c1cnn(-c2ccccc2)c1NC(=O)c1cc2nc(-c3ccco3)cc(C(F)(F)Cl)n2n1	11µM*
Cc1cc(C)cc(NC(=O)CSc2nc3sc4c(c3c(=O)[nH]2)CCCC4)c1	-21%
COc1ccccc1-c1cc([C@H]2CN3CC[C@H]2C[C@@H]3COC(=O)NC2CCCCC2)nc(C)n1	10µM*
O=C1OC(/C=C/c2ccccc2)=NC/1=C\c1cccnc1	8%
CCN(CC)C(=O)N[C@@H]1C=C2c3cccc4[nH]cc(c34)C[C@@H]2N(C)C1	12µM*
SMILES	nsP2pro primary
O=C(NCc1cccc(F)c1)c1nc2c(o1)CCN(CC1CCCC1)CC2	3.5µM*
COc1cc(Nc2ccc([N+](=O)[O-])cc2C(=O)O)cc2ccccc12	72%
CC(=O)c1cccc(NC(=O)c2c(C)nn(-c3ccc(F)cc3)c2-n2cccc2)c1	10µM*
Cc1cc(OCCN(C)C)c(C)c2c1CC[C@@H]([C@H](C)C(=O)NCc1cccs1)C2	37%[39.2 µM]
CC(C)NC(=O)[C@@H]1C[C@@H](N)CN1C(=O)c1cccc2ccccc12	0%
O=C1COc2ccc(N3CCOCC3)nc2CN1Cc1ccc(F)cc1	11µM*
CC(C)c1nn2c(=O)cc(COC(=O)c3ccc4c(c3)OCO4)nc2s1	-29%
CCC(CC)NC(=O)c1ccc2c(c1)N(S(C)(=O)=O)CC2	2%
CCOC(=O)C1=C(C)NC2=C(C(=O)CC(C)(C)C2)C1c1ccc(-c2ccccc2)cc1 (stereo not drawn)	19%
CC(O)/C=C/C1C(C)C(O[C@@H]2O[C@H](CO)[C@@H](O)[C@H](O)[C@H]2O)C(O)CC1(C)C (stereo partly drawn)	30%
CCc1ccc(-n2c(CCC(=O)O)ccc2-c2cccs2)cc1	-18%
O=C(O)/C(S)=C/c1c[nH]c2ccc(F)cc12	11µM*
COc1ccc(NC(=O)c2c(NCc3sccc3C)sc3c2CCCC3)c(OC)c1	-13%
O=C(Nc1ccc2c(N3CCOCC3)ncnc2c1)c1cccc(Cl)c1	i
COc1ccc(NC(=O)CNS(=O)(=O)c2cccs2)c(OC)c1	-16%
Cc1cnc(C2CCC2)n1CCNC(=O)c1nccn1C	-4%
O=C(NCCN1CCC2(CC1)C(=O)NCN2c1cccc(F)c1)c1ccc(F)c(F)c1	2%
C=C1C(=O)OC2C1CCC1(C)C(O)CCC(=C)C21 (stereo not drawn)	62%
COC(=O)c1ccc2nc(NC3=NC(c4[nH]ncc4Cl)C4=C(CCCC4=O)N3)oc2c1 (stereo not drawn)	i
O=C(CSc1oc(-c2ccccc2)nc1S(=O)(=O)c1ccccc1)c1ccccc1	-25%
Oc1ccc(COC2CCCC2)c2cccnc12	4%
CCCCCC[C@@H](O)C/C=C\CCCCCCCC(=O)O	-14%
CCc1cn(C[C@H](NC(=O)C2CCCC2)C(=O)O)c(=O)[nH]c1=O	i
CCc1cc(C(=O)Nc2sc(C)c(CC)c2C#N)no1	11µM*
COC1CC(O[C@H]2CC[C@]3(C=O)C4CC[C@]5(C)[C@@H](C6=CC(=O)OC6)CC[C@]5(O)[C@@H]4CC[C@]3(O)C2)OC(C)C1O[C@@H]1O[C@H](CO)[C@@H](O)[C@H](O)[C@H]1O (stereo partly drawn)	0%[10 µM]
SMILES	nsP2pro primary
CN(Cc1ccccc1)C(=O)c1ccc(S(=O)(=O)Nc2ccccc2)cc1	-1%
CCOC(=O)c1c(-c2ccc(C)cc2)csc1NC(=O)c1cc(-c2ccc(OC)cc2)on1	-20%
CCOc1ccc(C(=O)Nc2ccc(-c3nnc4n3CCCCC4)cc2)cc1OCC	10µM*
Cc1cc(C(=O)N2CCC(OCCOc3ccc(F)cc3)CC2)nn1C	-6%
Cc1cc(-c2nnc3n2CCCCC3)c(C)n1-c1ccc(Br)cc1	i
COc1cccc(-c2cc(C3CCN(C(=O)Nc4ccccc4C(F)(F)F)CC3)[nH]n2)c1	i
CC(C)(O)C1Cc2c(ccc(C(=O)CCc3ccccc3)c2O)O1 (stereo not drawn)	29%
COc1cccc2c1C(=O)c1c(O)c3c(c(O)c1C2=O)C[C@@](O)(C(=O)CO)CC3OC1CC(N2CCOC(OC)C2)C(O)C(C)O1 (stereo partly drawn)	210%
Cc1nc(C)c(C(=O)N2CCC(C(=O)N3CCCCCCNC(=O)CC3)CC2)s1	0%
Cc1c(P(=O)(c2ccccc2)c2ccccc2)c2ccccc2n1C	11µM*
C#CCC(Cc1cnc2nc(N)nc(N)c2n1)c1ccc(C(=O)N[C@@H](CCC(=O)O)C(=O)O)cc1 (stereo partly drawn)	-1%
